The results in this text go back to the antibiotic and cytotoxicity screens of Wong et al. (2023).

Each structure is given as a SMILES string. The whole screen tested about 39,000 compounds, of which about 1,500 (3.8%) were called active. The full list was thinned out, with actives kept by preference.

This assay has as its system HSkMC (human skeletal muscle cells). Put plainly: cytotoxicity call (relative viability < 0.9). The conditions noted are these: 10 µM.
As to `CN1C(=O)c2cc(NC(=O)Cc3cccs3)ccc2OC[C@@H]2O[C@H](CC(=O)NCCCN3CCOCC3)CC[C@H]21`, the cytotoxicity call was “inactive”.

For `CN1CCC(OC(c2ccccc2)c2ccccc2)CC1.Cl`, the cytotoxicity call was “inactive”.

On to `C[C@H](CO)N1C[C@H](C)[C@H](CN(C)C(=O)Nc2ccc3c(c2)OCO3)OCc2cn(nn2)CCCC1=O`, for which the cytotoxicity call is “inactive”.

With `COc1ccc(CN(C)C[C@@H]2OCCCC[C@H](C)Oc3ccc(NS(=O)(=O)c4ccc(Cl)cc4)cc3C(=O)N([C@H](C)CO)C[C@H]2C)cc1`, the cytotoxicity call was “inactive”.

Take `COc1ccc(NC(=O)Nc2ccc3c(c2)C(=O)N([C@@H](C)CO)C[C@H](C)[C@@H](CN(C)Cc2ccc(-c4ccccc4)cc2)O3)cc1`: the cytotoxicity call was “active”.

In the case of `C[C@@H]1CCCCO[C@@H](CN(C)Cc2ccc(C(F)(F)F)cc2)[C@H](C)CN([C@H](C)CO)C(=O)c2cc(NC(=O)Nc3ccccc3)ccc2O1`, the cytotoxicity call was “active”.

`C[C@@H]1CCCCO[C@@H](CN(C)S(=O)(=O)c2ccccc2)[C@H](C)CN([C@@H](C)CO)C(=O)c2cc(NS(C)(=O)=O)ccc2O1`: the cytotoxicity call is “inactive”.

As for `C=CCC[C@H](Cc1ccc(F)cc1)C(=O)OC[C@H]1CCCN1C(=O)[C@@H](CC=C)CC(=O)N(CCO)Cc1ccccc1`, the cytotoxicity call is “active”.

Consider `C[C@@H]1CN([C@H](C)CO)C(=O)Cc2cc(NC(=O)Nc3ccc(C(F)(F)F)cc3)ccc2O[C@@H]1CN(C)Cc1ccc(C(F)(F)F)cc1`, for which the cytotoxicity call is “active”.

Take `CC[C@@]1(O)C(=O)OCc2c1cc1n(c2=O)Cc2c-1nc1cc(F)c(C)c3c1c2[C@@H](N)CC3`: the cytotoxicity call is “active”.

Take `Cc1noc(C)c1NC(=O)Nc1ccc2c(c1)C(=O)N([C@@H](C)CO)C[C@@H](C)[C@H](CN(C)C(=O)Nc1cccc3ccccc13)OCCCC[C@@H](C)O2`: the cytotoxicity call was “active”.

For the compound `O=C(CCC(=O)N1CCOCC1)Nc1c(F)c(F)nc(N2CCOCC2)c1F`, the cytotoxicity call is “inactive”.

Consider `C[C@H]1CN([C@@H](C)CO)C(=O)c2cccc(NC(=O)Nc3ccc(C(F)(F)F)cc3)c2O[C@@H]1CN(C)C(=O)Nc1ccc2c(c1)OCO2`, for which the cytotoxicity call is “active”.

Turning to `Cc1noc(C)c1NC(=O)N(C)C[C@@H]1OCCCC[C@@H](C)Oc2ccc(NC(=O)Nc3cccc4ccccc34)cc2C(=O)N([C@H](C)CO)C[C@@H]1C`, the cytotoxicity call was “inactive”.

On to `O=C(C[C@@H]1CC=CC[C@H](NC(=O)OCC2c3ccccc3-c3ccccc32)C(=O)OC[C@H](Cc2ccccc2)NC1=O)N[C@@H](CO)Cc1ccccc1`, for which the cytotoxicity call was “inactive”.

For `O=C(C[C@H]1CC[C@H]2[C@@H](COC[C@@H](O)CN2S(=O)(=O)c2cccc(Cl)c2)O1)NCCCN1CCOCC1`, the cytotoxicity call was “inactive”.

For `C[C@@H]1CN([C@@H](C)CO)C(=O)Cc2cc(NC(=O)Cc3cn(C)c4ccccc34)ccc2O[C@@H]1CN(C)Cc1ccc(Oc2ccccc2)cc1`, the cytotoxicity call was “inactive”.

As to `C[C@H]1CN([C@@H](C)CO)C(=O)Cc2cc(NS(=O)(=O)c3ccccc3)ccc2O[C@H]1CN(C)Cc1ccc(Oc2ccccc2)cc1`, the cytotoxicity call was “inactive”.

With `COc1ccc(S(=O)(=O)N(C)C[C@@H]2Oc3ccc(NS(=O)(=O)c4c(C)noc4C)cc3C(=O)N([C@H](C)CO)C[C@@H]2C)cc1`, the cytotoxicity call is “inactive”.

Regarding `CN(C)CC(=O)N[C@@H]1CC[C@@H](CC(=O)NCCN2CCCCC2)O[C@H]1CO`, the cytotoxicity call is “inactive”.

`Cc1cc(CN)cc(C)c1NC(=O)c1ccc(-c2cc(Cl)ccc2Cl)o1`: the cytotoxicity call was “active”.

In the case of `C[C@]12CC[C@@H]3[C@]4(C=C[C@@]5(C=C4C(=O)C4CCCCC4)C[C@@H](O)CC[C@]35C)[C@@H]1CC[C@@]2(O)CN1CCC(n2c(=O)[nH]c3ccccc32)CC1`, the cytotoxicity call was “inactive”.

Turning to `C[C@@H]1CN([C@@H](C)CO)C(=O)c2cc(NC(=O)Nc3ccc4c(c3)OCO4)ccc2O[C@@H](C)CCCCO[C@H]1CN(C)Cc1ccc(Cl)c(Cl)c1`, the cytotoxicity call was “inactive”.

In the case of `C[C@@H](NC(=O)N(C)C[C@H]1OCc2ccccc2-c2c(n(C)c3ccccc23)C(=O)N([C@@H](C)CO)C[C@@H]1C)c1ccccc1`, the cytotoxicity call was “inactive”.

In the case of `Cc1nnc(=O)[nH]c1NNc1ccccc1`, the cytotoxicity call was “inactive”.

For the compound `C[C@H](CO)N1C[C@H](C)[C@@H](CN(C)Cc2ccc(Oc3ccccc3)cc2)Oc2c(NC(=O)Nc3cccc4ccccc34)cccc2C1=O`, the cytotoxicity call was “active”.

`COc1cccc(S(=O)(=O)N(C)C[C@H]2Oc3ncc(-c4cccc(C(=O)N(C)C)c4)cc3C(=O)N([C@@H](C)CO)C[C@@H]2C)c1`: the cytotoxicity call is “inactive”.

Regarding `CC(=O)OC1CCC2(C)C(CCC3C2CC(=O)C2(C)C3CC3OC4(CCC(C)CO4)C(C)C32)C1` (stereo unspecified), the cytotoxicity call was “inactive”.

Take `C[C@@H]1CN([C@@H](C)CO)C(=O)Cc2cc(NS(=O)(=O)c3ccccc3)ccc2O[C@@H]1CN(C)Cc1ccc(C(=O)O)cc1`: the cytotoxicity call is “inactive”.

As to `CCNC(=O)C[C@@H]1C=C[C@H](NC(=O)C2CC2)[C@@H](CO)O1`, the cytotoxicity call was “inactive”.

As for `Cc1ccc(S(=O)(=O)Nc2ccc3c(c2)CC(=O)N([C@@H](C)CO)C[C@H](C)[C@@H](CN(C)Cc2ccc(C(F)(F)F)cc2)O3)cc1`, the cytotoxicity call was “active”.

`O=C(C[C@@H]1CC[C@@H]2[C@H](COC[C@H](O)CN2S(=O)(=O)c2ccccc2)O1)NCc1ccncn1`: the cytotoxicity call was “inactive”.

For `Cc1ccc(S(=O)(=O)N(C)C[C@H]2Oc3c(NS(=O)(=O)c4c(C)noc4C)cccc3C(=O)N([C@@H](C)CO)C[C@H]2C)cc1`, the cytotoxicity call was “inactive”.

As to `Cc1ccc(S(=O)(=O)N(C)C[C@H]2Oc3ccc(NC(=O)CCCN(C)C)cc3CC(=O)N([C@@H](C)CO)C[C@@H]2C)cc1`, the cytotoxicity call was “inactive”.

Turning to `O=C(C[C@H]1C=C[C@@H](NC(=O)c2cccc(F)c2)[C@H](CO)O1)NCCN1CCCC1`, the cytotoxicity call is “inactive”.

Regarding `Cc1noc(C)c1NC(=O)Nc1ccc2c(c1)C(=O)N([C@H](C)CO)C[C@@H](C)[C@@H](CN(C)Cc1ccccc1)OCCCC[C@@H](C)O2`, the cytotoxicity call is “inactive”.

In the case of `C[C@H]1CCCCO[C@H](CN(C)C(=O)Nc2cccc3ccccc23)[C@@H](C)CN([C@@H](C)CO)C(=O)c2cc(NS(=O)(=O)c3cccs3)ccc2O1`, the cytotoxicity call was “inactive”.

Turning to `C[C@@H]1CN([C@H](C)CO)C(=O)c2cccc(NS(=O)(=O)c3cn(C)cn3)c2O[C@H]1CN(C)C(=O)Nc1ccc(F)cc1`, the cytotoxicity call was “inactive”.

As to `CC(=O)Oc1cc2c(c(C)c1OC(C)=O)CC=C1[C@@]2(C)CC[C@@]2(C)[C@H]3C[C@](C)(C(=O)O)CC[C@]3(C)CC[C@]12C`, the cytotoxicity call is “active”.

`CCNC(=O)c1cc2c(c(-c3cccc(-c4cccc(F)c4)c3)n1)[C@@H](CCO)N([S@](=O)C(C)(C)C)C2`: the cytotoxicity call was “inactive”.

As for `CC(C)NC(=O)N1Cc2cc(C(=O)NC3CCCCC3)nc(-c3cccc(-c4cccnc4)c3)c2[C@H]1CCO`, the cytotoxicity call was “active”.

`C[C@@H]1CN([C@@H](C)CO)C(=O)Cc2cc(NC(=O)Nc3ccccc3)ccc2O[C@@H]1CN(C)Cc1ccc(Oc2ccccc2)cc1`: the cytotoxicity call was “active”.

`COc1ccc(NC(=O)N(C)C[C@@H]2Oc3ncc(C#CCN(C)C)cc3C(=O)N([C@H](C)CO)C[C@@H]2C)cc1`: the cytotoxicity call was “inactive”.

Regarding `C[C@@H]1CN([C@H](C)CO)C(=O)c2cc(NS(=O)(=O)c3cn(C)cn3)ccc2O[C@@H]1CN(C)Cc1ccc(C(=O)Nc2ccccc2N)cc1`, the cytotoxicity call is “inactive”.

Consider `O=C1O[C@@H](c2ccccc2)[C@@H](c2ccccc2)N2[C@@H](c3ccc(O)cc3)[C@]3(C(=O)Nc4ccc(C#CC5(O)CCCCCC5)cc43)[C@@H](C(=O)N3CCCCCCC3)[C@H]12`, for which the cytotoxicity call was “inactive”.

For the compound `C[C@@H]1CN([C@H](C)CO)C(=O)c2cccc(NC(=O)c3nc4ccccc4s3)c2O[C@@H]1CN(C)Cc1ccc(C(F)(F)F)cc1`, the cytotoxicity call is “inactive”.

In the case of `NC(=O)[C@H]1CCCCN1`, the cytotoxicity call was “inactive”.

Turning to `CC(=O)N[C@H]1[C@H](Oc2nc3cc(C)ccc3o2)O[C@H](CO)[C@@H](O)[C@@H]1O`, the cytotoxicity call is “inactive”.

`COc1ccc(NC(=O)Nc2cccc3c2O[C@@H](CN(C)Cc2ccc(Cl)c(Cl)c2)[C@H](C)CN([C@@H](C)CO)C3=O)cc1`: the cytotoxicity call is “inactive”.

Regarding `C[C@@H]1CN([C@H](C)CO)C(=O)c2cc(NC(=O)Nc3cccc4ccccc34)ccc2O[C@@H]1CN(C)C(=O)Nc1ccc2c(c1)OCO2`, the cytotoxicity call was “inactive”.

`Cc1ccc(S(=O)(=O)N(C)C[C@@H]2OCCCC[C@H](C)Oc3ccc(NC(=O)Nc4ccc(F)cc4)cc3C(=O)N([C@@H](C)CO)C[C@@H]2C)cc1`: the cytotoxicity call is “inactive”.

Consider `C[C@@H]1CCCCO[C@@H](CN(C)C(=O)c2ccccc2)[C@H](C)CN([C@H](C)CO)C(=O)c2cc(NC(=O)Nc3ccc(C(F)(F)F)cc3)ccc2O1`, for which the cytotoxicity call was “inactive”.

In the case of `COc1ccc(NC(=O)Nc2ccc3c(c2)CC(=O)N([C@@H](C)CO)C[C@H](C)[C@@H](CN(C)Cc2ccc(C(F)(F)F)cc2)O3)cc1`, the cytotoxicity call was “inactive”.

Take `COc1ccc(NC(=O)Nc2cccc3c2O[C@@H](CN(C)C(=O)Nc2ccc(C(F)(F)F)cc2)[C@H](C)CN([C@H](C)CO)C3=O)cc1`: the cytotoxicity call was “inactive”.

Regarding `COc1ccccc1C#Cc1ccc2c(c1)O[C@H](CN(C)Cc1cccnc1)[C@@H](C)CN([C@@H](C)CO)S2(=O)=O`, the cytotoxicity call is “active”.

As to `C[C@@H]1CN([C@@H](C)CO)C(=O)Cc2cc(NC(=O)NC3CCCCC3)ccc2O[C@H]1CN(C)Cc1ccc(C(=O)Nc2ccccc2N)cc1`, the cytotoxicity call was “inactive”.

As for `Cn1cnc(CCNC(=O)C[C@@H]2CC[C@H]3[C@@H](COC[C@@H](O)CN3C(=O)Nc3ccc(Cl)cc3)O2)c1`, the cytotoxicity call is “inactive”.

Consider `C[C@@H]1CCCCO[C@H](CN(C)Cc2ccc(Cl)c(Cl)c2)[C@@H](C)CN([C@@H](C)CO)C(=O)c2cc(NS(=O)(=O)c3ccccc3)ccc2O1`, for which the cytotoxicity call was “active”.
